# Data taken from article PMC7862700, “An all-to-all approach to the identification of sequence-specific readers for epigenetic DNA modifications on cytosine”.
# Columns and labels:
# Assay in all cases: DAPPL (digital affinity profiling via proximity ligation, sequencing); 10 mM Tris-HCl pH 7.5, 50 mM NaCl, 1 mM DTT, 4% glycerol, room temperature, 30 min; GST-TFs on glutathione beads, 16-mer random dsDNA library, 0.1% formaldehyde crosslink after washing; high values mean tight binding
# HSF1 = HSF1 (Homo sapiens, UniProt Q00613 1-529); settings: protein: recombinant; tags: N-terminal GST; chain copies: 3; dsDNA, one strand shown
# Chain of HSF1 (Q00613 whole entry, the tested form may be a part): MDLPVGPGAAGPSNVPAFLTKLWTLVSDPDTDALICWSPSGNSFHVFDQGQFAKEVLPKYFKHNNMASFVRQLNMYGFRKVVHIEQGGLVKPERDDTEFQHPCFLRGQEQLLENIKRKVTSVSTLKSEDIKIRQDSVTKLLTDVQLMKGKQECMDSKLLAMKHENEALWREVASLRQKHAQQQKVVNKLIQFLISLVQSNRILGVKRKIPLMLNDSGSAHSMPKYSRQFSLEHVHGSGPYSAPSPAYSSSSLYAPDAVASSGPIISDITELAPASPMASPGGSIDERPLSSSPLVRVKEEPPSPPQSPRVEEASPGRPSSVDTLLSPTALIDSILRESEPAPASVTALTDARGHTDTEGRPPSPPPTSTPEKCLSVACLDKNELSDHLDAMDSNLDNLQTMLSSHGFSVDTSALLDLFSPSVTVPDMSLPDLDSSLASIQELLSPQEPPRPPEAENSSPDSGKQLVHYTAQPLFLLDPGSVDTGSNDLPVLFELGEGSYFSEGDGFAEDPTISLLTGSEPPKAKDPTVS
# Method in brief: (§1)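 After expression in yeast as GST fusions, human transcription factors were bound to glutathione beads, DNA-barcoded and mixed with a tag-only sample. The pools were incubated with 200 nmole of a 16-mer random double-stranded DNA library in Tris/NaCl/DTT/glycerol buffer (30 min, room temperature), washed and crosslinked with 0.1% formaldehyde. Proximity ligation with BsaI/T4 ligase ran for 1 h at 37 °C, before PCR amplification and sequencing on an Illumina NextSeq500. Binding signal is a hexamer's read frequency for a factor divided by its frequency for the tag-only sample.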
# ELK1 = molecular target: T1, ELK1 (Homo sapiens, UniProt P19419 1-428); settings: protein: recombinant; tags: N-terminal GST; dsDNA, one strand shown
# T1 sequence: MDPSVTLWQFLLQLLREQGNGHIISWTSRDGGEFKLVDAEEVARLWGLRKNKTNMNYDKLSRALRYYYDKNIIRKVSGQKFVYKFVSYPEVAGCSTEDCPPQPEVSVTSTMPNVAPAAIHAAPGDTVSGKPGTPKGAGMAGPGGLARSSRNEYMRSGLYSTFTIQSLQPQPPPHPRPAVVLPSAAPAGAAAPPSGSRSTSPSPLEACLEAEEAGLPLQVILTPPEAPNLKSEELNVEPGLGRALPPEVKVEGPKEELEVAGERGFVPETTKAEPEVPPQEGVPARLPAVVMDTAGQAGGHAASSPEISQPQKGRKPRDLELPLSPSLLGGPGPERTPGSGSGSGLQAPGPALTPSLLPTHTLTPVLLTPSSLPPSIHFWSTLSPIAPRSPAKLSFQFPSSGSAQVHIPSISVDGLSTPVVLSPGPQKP
# Method in brief: as §1
# ERG = molecular target: T2, ERG (Homo sapiens, UniProt P11308 1-479); settings: protein: recombinant; tags: N-terminal GST; dsDNA, one strand shown
# T2 sequence: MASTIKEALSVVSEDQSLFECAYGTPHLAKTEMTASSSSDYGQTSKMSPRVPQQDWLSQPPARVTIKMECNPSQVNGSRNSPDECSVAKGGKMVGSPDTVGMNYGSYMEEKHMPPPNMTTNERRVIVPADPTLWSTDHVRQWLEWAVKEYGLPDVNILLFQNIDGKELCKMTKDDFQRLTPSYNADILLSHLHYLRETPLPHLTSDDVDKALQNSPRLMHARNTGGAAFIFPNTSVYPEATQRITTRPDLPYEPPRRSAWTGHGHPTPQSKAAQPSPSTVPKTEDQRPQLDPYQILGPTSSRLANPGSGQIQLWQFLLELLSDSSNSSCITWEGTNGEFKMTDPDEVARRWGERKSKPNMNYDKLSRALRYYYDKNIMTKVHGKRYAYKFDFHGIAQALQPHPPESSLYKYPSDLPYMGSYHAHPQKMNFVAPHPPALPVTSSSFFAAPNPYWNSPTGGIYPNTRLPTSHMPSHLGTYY
# Method in brief: as §1
# EHF = molecular target: T3, EHF (Homo sapiens, UniProt Q9NZC4 1-300); settings: protein: recombinant; tags: N-terminal GST; dsDNA, one strand shown
# T3 sequence: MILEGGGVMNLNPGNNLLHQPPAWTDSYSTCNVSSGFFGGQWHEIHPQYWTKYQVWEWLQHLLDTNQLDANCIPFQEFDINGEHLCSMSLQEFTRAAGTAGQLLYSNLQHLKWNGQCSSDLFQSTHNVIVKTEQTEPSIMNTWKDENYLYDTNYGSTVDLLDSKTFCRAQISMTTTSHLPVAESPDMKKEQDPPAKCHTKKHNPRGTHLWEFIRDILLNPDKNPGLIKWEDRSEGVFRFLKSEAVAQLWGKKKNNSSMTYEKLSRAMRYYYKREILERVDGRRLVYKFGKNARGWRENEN
# Method in brief: as §1
# SPI1 = SPI1 (Homo sapiens, UniProt P17947 1-270); settings: protein: recombinant; tags: N-terminal GST; dsDNA, one strand shown
# Method in brief: as §1
# ELK3 = molecular target: T4, ELK3 (Homo sapiens, UniProt P41970 1-407); settings: protein: recombinant; tags: N-terminal GST; dsDNA, one strand shown
# T4 sequence: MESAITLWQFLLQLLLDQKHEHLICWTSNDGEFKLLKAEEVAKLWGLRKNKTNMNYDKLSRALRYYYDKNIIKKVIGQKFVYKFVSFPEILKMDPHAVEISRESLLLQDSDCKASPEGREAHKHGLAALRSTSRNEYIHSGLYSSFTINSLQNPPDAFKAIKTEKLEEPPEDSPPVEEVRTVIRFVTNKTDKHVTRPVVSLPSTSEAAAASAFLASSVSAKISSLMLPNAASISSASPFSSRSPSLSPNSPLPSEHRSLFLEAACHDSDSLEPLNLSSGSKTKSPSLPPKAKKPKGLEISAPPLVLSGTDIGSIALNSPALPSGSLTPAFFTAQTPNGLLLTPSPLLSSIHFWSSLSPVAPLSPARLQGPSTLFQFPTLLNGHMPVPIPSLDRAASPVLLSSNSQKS
# Method in brief: as §1
# SPIC = molecular target: T5, SPIC (Homo sapiens, UniProt Q8N5J4 1-248); settings: protein: recombinant; tags: N-terminal GST; dsDNA, one strand shown
# T5 sequence: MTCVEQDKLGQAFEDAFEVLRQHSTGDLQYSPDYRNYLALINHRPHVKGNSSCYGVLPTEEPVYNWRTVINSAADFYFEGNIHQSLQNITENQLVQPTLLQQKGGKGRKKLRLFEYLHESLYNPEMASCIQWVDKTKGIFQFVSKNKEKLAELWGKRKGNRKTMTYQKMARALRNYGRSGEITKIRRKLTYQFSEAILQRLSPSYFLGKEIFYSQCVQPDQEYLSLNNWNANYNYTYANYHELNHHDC
# Method in brief: as §1
# ELF4 = ELF4 (Homo sapiens, UniProt Q99607 1-663); settings: protein: recombinant; tags: N-terminal GST; dsDNA, one strand shown
# Chain of ELF4 (Q99607 whole entry): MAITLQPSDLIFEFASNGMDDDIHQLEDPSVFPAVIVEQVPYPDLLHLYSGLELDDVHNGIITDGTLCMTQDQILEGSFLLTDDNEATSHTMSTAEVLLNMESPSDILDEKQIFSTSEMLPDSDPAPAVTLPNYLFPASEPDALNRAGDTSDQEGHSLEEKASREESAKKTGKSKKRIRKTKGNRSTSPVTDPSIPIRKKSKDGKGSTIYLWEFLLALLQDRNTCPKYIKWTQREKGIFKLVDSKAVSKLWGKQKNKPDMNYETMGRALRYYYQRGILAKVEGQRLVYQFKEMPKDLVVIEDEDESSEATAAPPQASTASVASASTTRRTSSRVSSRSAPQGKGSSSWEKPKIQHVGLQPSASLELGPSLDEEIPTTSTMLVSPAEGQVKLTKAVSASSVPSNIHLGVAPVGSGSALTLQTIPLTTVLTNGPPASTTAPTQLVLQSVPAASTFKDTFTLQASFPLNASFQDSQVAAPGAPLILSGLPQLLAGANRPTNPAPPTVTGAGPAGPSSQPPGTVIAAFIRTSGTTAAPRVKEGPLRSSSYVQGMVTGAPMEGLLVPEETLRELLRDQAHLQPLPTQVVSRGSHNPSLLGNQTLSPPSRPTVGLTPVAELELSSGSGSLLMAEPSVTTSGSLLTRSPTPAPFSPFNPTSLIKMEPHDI
# Method in brief: as §1
# ETV2 = molecular target: T6, ETV2 (Homo sapiens, UniProt O00321 1-342); settings: protein: recombinant; tags: N-terminal GST; dsDNA, one strand shown
# T6 sequence: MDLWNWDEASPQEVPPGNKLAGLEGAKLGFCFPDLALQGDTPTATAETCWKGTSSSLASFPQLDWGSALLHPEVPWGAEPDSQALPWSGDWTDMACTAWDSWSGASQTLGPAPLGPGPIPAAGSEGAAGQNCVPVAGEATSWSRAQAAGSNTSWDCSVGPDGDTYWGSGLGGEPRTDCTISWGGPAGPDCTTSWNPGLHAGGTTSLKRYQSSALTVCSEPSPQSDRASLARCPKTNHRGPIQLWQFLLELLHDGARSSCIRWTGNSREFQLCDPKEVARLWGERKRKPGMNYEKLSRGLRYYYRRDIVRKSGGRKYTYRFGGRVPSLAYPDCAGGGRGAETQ
# Method in brief: as §1
# ELF3 = molecular target: T7, ELF3 (Homo sapiens, UniProt P78545 1-371); settings: protein: recombinant; tags: N-terminal GST; dsDNA, one strand shown
# T7 sequence: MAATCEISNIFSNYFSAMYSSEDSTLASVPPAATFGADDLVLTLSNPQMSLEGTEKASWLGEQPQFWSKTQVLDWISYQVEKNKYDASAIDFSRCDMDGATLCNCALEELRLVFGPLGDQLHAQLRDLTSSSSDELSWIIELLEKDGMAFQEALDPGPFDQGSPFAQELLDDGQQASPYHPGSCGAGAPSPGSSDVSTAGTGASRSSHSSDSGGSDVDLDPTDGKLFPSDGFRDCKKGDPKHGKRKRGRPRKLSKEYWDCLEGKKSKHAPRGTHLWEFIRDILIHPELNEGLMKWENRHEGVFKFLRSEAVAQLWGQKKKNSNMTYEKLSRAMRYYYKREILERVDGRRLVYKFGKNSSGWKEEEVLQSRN
# Method in brief: as §1
# CRX = CRX (Homo sapiens, UniProt O43186 1-299); settings: protein: recombinant; tags: N-terminal GST; dsDNA, one strand shown
# Chain of CRX (O43186 whole entry): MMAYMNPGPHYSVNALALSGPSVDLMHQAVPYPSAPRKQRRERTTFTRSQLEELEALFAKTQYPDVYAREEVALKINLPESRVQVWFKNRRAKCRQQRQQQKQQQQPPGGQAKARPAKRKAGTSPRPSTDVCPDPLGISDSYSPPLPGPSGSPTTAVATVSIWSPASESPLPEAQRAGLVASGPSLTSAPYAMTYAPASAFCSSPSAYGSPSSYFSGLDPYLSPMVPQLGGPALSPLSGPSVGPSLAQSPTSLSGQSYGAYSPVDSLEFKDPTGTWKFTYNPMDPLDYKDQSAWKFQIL
# Method in brief: as §1
# ETV1 = ETV1 (Homo sapiens, UniProt P50549 1-477); settings: protein: recombinant; tags: N-terminal GST; dsDNA, one strand shown
# Chain of ETV1 (P50549 whole entry): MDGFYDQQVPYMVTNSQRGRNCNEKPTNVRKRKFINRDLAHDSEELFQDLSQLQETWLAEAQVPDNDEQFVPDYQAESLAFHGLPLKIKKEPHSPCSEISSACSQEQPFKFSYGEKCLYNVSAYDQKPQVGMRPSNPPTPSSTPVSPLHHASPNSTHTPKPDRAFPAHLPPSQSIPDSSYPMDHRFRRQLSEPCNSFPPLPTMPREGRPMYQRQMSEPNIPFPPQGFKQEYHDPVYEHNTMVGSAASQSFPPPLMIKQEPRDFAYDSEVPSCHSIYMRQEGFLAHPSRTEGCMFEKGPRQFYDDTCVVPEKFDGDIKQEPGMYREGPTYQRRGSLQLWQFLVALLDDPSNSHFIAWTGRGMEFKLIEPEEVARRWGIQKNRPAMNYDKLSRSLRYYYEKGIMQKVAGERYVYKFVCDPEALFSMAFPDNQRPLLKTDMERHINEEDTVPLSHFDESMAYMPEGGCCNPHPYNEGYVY
# Method in brief: as §1
# ETV3L = molecular target: T8, ETV3L (Homo sapiens, UniProt Q6ZN32 1-361); settings: protein: recombinant; tags: N-terminal GST; dsDNA, one strand shown
# T8 sequence: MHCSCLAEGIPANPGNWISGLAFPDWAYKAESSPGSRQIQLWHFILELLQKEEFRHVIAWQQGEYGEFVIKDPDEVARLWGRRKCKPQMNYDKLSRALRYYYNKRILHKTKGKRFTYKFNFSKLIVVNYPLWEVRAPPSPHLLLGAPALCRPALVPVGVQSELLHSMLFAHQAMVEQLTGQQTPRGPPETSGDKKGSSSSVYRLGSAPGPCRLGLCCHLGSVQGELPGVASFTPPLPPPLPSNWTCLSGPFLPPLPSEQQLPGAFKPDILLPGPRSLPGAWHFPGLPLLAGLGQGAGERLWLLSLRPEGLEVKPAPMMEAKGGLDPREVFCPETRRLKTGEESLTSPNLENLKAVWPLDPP
# Method in brief: as §1
# SPDEF = molecular target: T9, SPDEF (Homo sapiens, UniProt O95238 1-335); settings: protein: recombinant; tags: N-terminal GST; dsDNA, one strand shown
# T9 sequence: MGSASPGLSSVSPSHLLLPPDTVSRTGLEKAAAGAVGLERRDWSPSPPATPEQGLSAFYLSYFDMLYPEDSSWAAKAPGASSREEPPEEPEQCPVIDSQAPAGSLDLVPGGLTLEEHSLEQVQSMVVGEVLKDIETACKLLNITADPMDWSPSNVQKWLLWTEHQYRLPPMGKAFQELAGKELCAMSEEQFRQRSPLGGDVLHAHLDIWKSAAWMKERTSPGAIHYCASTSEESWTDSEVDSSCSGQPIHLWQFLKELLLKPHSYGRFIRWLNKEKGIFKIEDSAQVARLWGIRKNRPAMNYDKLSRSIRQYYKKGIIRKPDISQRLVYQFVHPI
# Method in brief: as §1
sequence,measurement,setting,value
ACGAGA,binding signal,HSF1,"1.14 fold enrichment (6-mer frequency, TF over GST control)"
GTCTAG,binding signal,HSF1,"1.48 fold enrichment (6-mer frequency, TF over GST control)"
TGGATC,binding signal,ELK1,"1.01 fold enrichment (6-mer frequency, TF over GST control)"
same,binding signal,ERG,"1.02 fold enrichment (6-mer frequency, TF over GST control)"
same,binding signal,EHF,"1 fold enrichment (6-mer frequency, TF over GST control)"
same,binding signal,SPI1,"1.03 fold enrichment (6-mer frequency, TF over GST control)"
same,binding signal,ELK3,"1.09 fold enrichment (6-mer frequency, TF over GST control)"
same,binding signal,HSF1,"1.16 fold enrichment (6-mer frequency, TF over GST control)"
same,binding signal,SPIC,"1.11 fold enrichment (6-mer frequency, TF over GST control)"
same,binding signal,ELF4,"1.02 fold enrichment (6-mer frequency, TF over GST control)"
same,binding signal,ETV2,"1.03 fold enrichment (6-mer frequency, TF over GST control)"
same,binding signal,ELF3,"1.06 fold enrichment (6-mer frequency, TF over GST control)"
same,binding signal,CRX,"1.15 fold enrichment (6-mer frequency, TF over GST control)"
same,binding signal,ETV1,"1.01 fold enrichment (6-mer frequency, TF over GST control)"
same,binding signal,ETV3L,"1.12 fold enrichment (6-mer frequency, TF over GST control)"
same,binding signal,SPDEF,"1.09 fold enrichment (6-mer frequency, TF over GST control)"
